Test systems include SK-MEL-2 melanoma; EKVX NSCLC; SN12C renal; UO-31 renal; TK-10 renal; A498 renal; CCRF-CEM leukemia; MOLT-4 leukemia; SR leukemia; RPMI-8226 leukemia; OVCAR-8 ovarian; OVCAR-5 ovarian; OVCAR-4 ovarian; SK-OV-3 ovarian; OVCAR-3 ovarian; HS 578T breast; IGROV1 ovarian; NCI/ADR-RES ovarian.
What all share (assay): NCI-60 one-dose screen, 48 h (100 = growth as untreated, 0 = no growth, -100 = all killed)
Details in all cases: 10 µM unless noted

For 9 compounds, growth results are on record in PubChem BioAssay (NCI).

About 83,000 compounds went through this panel and 20% of them were active in at least one assay; those are over-represented in the sample as a whole.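 Results are percent growth after 48 hours of single-concentration exposure. 100 means growth as in untreated cells, lower positive values show inhibition; negative values down to -100 show cell death.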 A number with no mark means an inactive call. Calls of active or inactive are those of the source. Rule for the calls: active = growth percent below 10; inactive = the rest.

For the compound `COc1ccc2c(-c3ccc(F)cc3)c(C#N)c(=NC(C)=O)oc2c1`, the growth in the assay with SK-MEL-2 melanoma was 26.5%; with EKVX NSCLC, 62.8%; in the assay on SN12C renal it was 56.9%; in the assay on UO-31 renal, 50.4%; in the assay with TK-10 renal, 78.1%; with A498 renal, 18.1%. Also, the growth in the assay with CCRF-CEM leukemia was 13.1%; with MOLT-4 leukemia, 29.6%; with SR leukemia it was 13.7%; in the assay with RPMI-8226 leukemia it was 12.3%; with OVCAR-8 ovarian, 50.2%; in the assay with OVCAR-5 ovarian, 103%. The growth was 92.5% with OVCAR-4 ovarian, 44.6% in the assay with SK-OV-3 ovarian, 18.2% in the assay on OVCAR-3 ovarian and 42.9% in the assay on HS 578T breast.

`COc1ccccc1NC(=O)COc1ccc(/C=C2/Oc3cc4occc4c(OC)c3C2=O)cc1OC`: the growth in the assay on SK-MEL-2 melanoma was 108%; in the assay with EKVX NSCLC, 99.2%; with SN12C renal, 104%; in the assay with UO-31 renal, 99.9%; in the assay with TK-10 renal, 119%; in the assay with A498 renal it was 99%. Also, the growth was 69.9% in the assay with CCRF-CEM leukemia; 83.4% in the assay on MOLT-4 leukemia; 93.5% with SR leukemia; 66.7% with RPMI-8226 leukemia; 85.4% with OVCAR-8 ovarian; 111% with OVCAR-5 ovarian. Also, the growth is 112% with OVCAR-4 ovarian; 110% in the assay on SK-OV-3 ovarian; 122% in the assay on IGROV1 ovarian; 112% in the assay on HS 578T breast; 90.8% with NCI/ADR-RES ovarian.

For `COc1ccc(Cl)cc1NC(=O)c1cc2c([nH]1)-c1nc(N)sc1CCC2`, the growth was 98% in the assay with SK-MEL-2 melanoma; 92.5% with EKVX NSCLC; 97.4% in the assay with SN12C renal; 79.4% with UO-31 renal; 97.8% in the assay on TK-10 renal; 95.9% in the assay with A498 renal. In addition, the growth in the assay on CCRF-CEM leukemia is 86.7%; with MOLT-4 leukemia it was 62%; in the assay on SR leukemia, 79.4%; in the assay on RPMI-8226 leukemia, 108%; in the assay on OVCAR-8 ovarian it was 101%; in the assay with OVCAR-5 ovarian it was 103%. Further, the growth was 111% in the assay on OVCAR-4 ovarian; 98.4% with SK-OV-3 ovarian; 106% with IGROV1 ovarian; 108% with HS 578T breast; 92.7% with NCI/ADR-RES ovarian.

As to `COc1ccccc1C(OC(C)=O)OC(C)=O`, the growth in the assay with SK-MEL-2 melanoma was 90.7%; in the assay on EKVX NSCLC, 99%; in the assay with SN12C renal it was 111%; with UO-31 renal, 89.9%; in the assay on TK-10 renal it was 91.1%; in the assay with A498 renal, 113%. The growth was 113% with CCRF-CEM leukemia; 103% with MOLT-4 leukemia; 88.7% with SR leukemia; 101% with RPMI-8226 leukemia; 112% in the assay with OVCAR-8 ovarian; 112% with OVCAR-5 ovarian. The growth is 111% in the assay with OVCAR-4 ovarian; 104% in the assay on SK-OV-3 ovarian; 112% in the assay with IGROV1 ovarian; 106% in the assay on OVCAR-3 ovarian; 106% with HS 578T breast; 100% with NCI/ADR-RES ovarian.

With `COc1ccc(/C=C/C(=O)c2ccc(Oc3ncnc4ccccc34)cc2)cc1OC`, the growth is 89.8% with SK-MEL-2 melanoma; 77.7% in the assay on EKVX NSCLC; 79% in the assay with SN12C renal; 51.1% in the assay with UO-31 renal; 96.6% in the assay on TK-10 renal; 98.9% with A498 renal. Further, the growth in the assay with CCRF-CEM leukemia is 46.4%; in the assay with MOLT-4 leukemia, 56.6%; in the assay on SR leukemia, 16.7%; in the assay on RPMI-8226 leukemia, 0.391% (active); in the assay with OVCAR-8 ovarian it was 85.1%; in the assay on OVCAR-5 ovarian, 92.9%. Besides, the growth in the assay on OVCAR-4 ovarian was 70.4%; in the assay with SK-OV-3 ovarian, 91.1%; with OVCAR-3 ovarian it was 43.8%; with HS 578T breast, 88.5%; in the assay on NCI/ADR-RES ovarian, 80.3%.

Take `CC(C)CNCC(=O)Nc1ccc(Cc2ccc(NC(=O)CNCC(C)C)cc2)cc1`: the growth in the assay on SK-MEL-2 melanoma is 87.6%; in the assay with EKVX NSCLC, 67.9%; with SN12C renal, 49.7%; in the assay on UO-31 renal, 38.4%; in the assay with TK-10 renal it was 84.8%; with A498 renal it was 47.2%. The growth in the assay on CCRF-CEM leukemia was 26.4%; with MOLT-4 leukemia, 23.1%; in the assay with RPMI-8226 leukemia, 32.8%; in the assay on OVCAR-8 ovarian, 62.1%; in the assay on OVCAR-5 ovarian, 72.8%; with OVCAR-4 ovarian, 71.6%. The growth in the assay with SK-OV-3 ovarian is 84.1%; with IGROV1 ovarian it was 47.2%; with OVCAR-3 ovarian, 74.5%; with HS 578T breast, 65.1%; with NCI/ADR-RES ovarian, 78.2%.

Regarding `COc1ccc(/C=C2/C(=O)Nc3cc(Cl)c(-c4csc(N)n4)cc32)cc1`, the growth with SK-MEL-2 melanoma is 35%; in the assay with EKVX NSCLC, 46.5%; in the assay on SN12C renal it was 59.6%; in the assay with UO-31 renal, 55.6%; with TK-10 renal, 84.4%; in the assay on A498 renal, 25.1%. For the same compound, the growth in the assay on CCRF-CEM leukemia was 31.7%; with MOLT-4 leukemia it was 28.2%; in the assay on SR leukemia it was 18.4%; in the assay with RPMI-8226 leukemia, 39.3%; with OVCAR-8 ovarian it was 61.8%; in the assay with OVCAR-5 ovarian, 85%. Also, the growth was 70.1% with OVCAR-4 ovarian; 56.1% in the assay on IGROV1 ovarian; 17% with OVCAR-3 ovarian; 45.7% in the assay with HS 578T breast; 32.2% in the assay with NCI/ADR-RES ovarian.

Regarding `Cc1cc(Nc2ccc(Cl)c(Cl)c2)nc(N)n1`, the growth was 102% in the assay on SK-MEL-2 melanoma; 54.7% in the assay with EKVX NSCLC; 106% in the assay on SN12C renal; 86.2% with UO-31 renal; 87.3% in the assay with TK-10 renal; 78.8% in the assay on A498 renal. For the same compound, the growth is 98.5% in the assay on CCRF-CEM leukemia; 78.8% with MOLT-4 leukemia; 78% with SR leukemia; 80.9% in the assay on RPMI-8226 leukemia; 107% with OVCAR-8 ovarian; 105% in the assay with OVCAR-5 ovarian. For the same compound, the growth with OVCAR-4 ovarian is 92.8%; with SK-OV-3 ovarian, 105%; in the assay on OVCAR-3 ovarian, 98.9%; in the assay with HS 578T breast it was 92.6%; in the assay on NCI/ADR-RES ovarian, 98.3%.

In the case of `Cc1c(NC(=O)c2sc3nc4c(cc3c2N)CN(Cc2ccccc2)CC4)cccc1C(F)(F)F`, the growth with SK-MEL-2 melanoma is 49.5%; in the assay on EKVX NSCLC it was 62.1%; in the assay on SN12C renal it was 55.2%; in the assay with UO-31 renal, 65.6%; with TK-10 renal, 96%; in the assay with A498 renal, 52%. The growth was 15.6% in the assay with CCRF-CEM leukemia; 25.9% with MOLT-4 leukemia; 20.1% in the assay with SR leukemia; 36.3% with RPMI-8226 leukemia; 63.1% in the assay on OVCAR-8 ovarian; 79.6% in the assay with OVCAR-5 ovarian. The growth in the assay with OVCAR-4 ovarian was 60%; in the assay on SK-OV-3 ovarian, 77.8%; in the assay on IGROV1 ovarian, 51%; in the assay on HS 578T breast, 31%; in the assay on NCI/ADR-RES ovarian, 43.7%.
